Results published in PubChem BioAssay AID1159580 (chemical genetic matrix, 2015).
Values joined by “and” are separate entries in the source; they are usually repeats but may differ in a detail not shown here. Equal values may be shown once. Among all 5,500 compounds or so, about 2,000 (36%) were called active. Not shown: some 18% with an inconclusive outcome. Cut-off read from the data, not from the text of the source: active = normalized growth mostly below about 0.91 (no sharp cut-off); inconclusive = no clear call, values can overlap the other calls; inactive = mostly above about 0.92. This is one part of the list.

Test: chemical genetic growth profiling, strain panel (AID 1159580);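 note: tested at 20 µM; growth read once vehicle control cultures reached saturation at 30 °C; 1 = growth at the plate median or of vehicle wells; lower values mean less growth of the strain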
Conditions: S. cerevisiae deletion strains, growth OD

Measured: normalized growth

CC(=O)Oc1ccccc1C(=O)Oc1ccccc1C(=O)O
inactive: locus YAL013W, strain DEP1, stronger effect = lower value 0.989 | locus YAL021C, strain ccr4, stronger effect = lower value 1.01 | locus YAL026C, strain drs2, stronger effect = lower value 1.01 | locus YAL030W, strain snc1, stronger effect = lower value 1 | locus YBL061C, strain skt5, stronger effect = lower value 1 | locus YBR009C, strain hhf1, stronger effect = lower value 1.01 | locus YBR021W, strain FUR4, stronger effect = lower value 0.981 | locus YBR023C, strain chs3, stronger effect = lower value 0.998 | locus YBR171W, strain sec66, stronger effect = lower value 1 | locus YBR229C, strain ROT2, stronger effect = lower value 0.992 | locus YBR231C, strain swc5, stronger effect = lower value 0.995 | locus YBR279W, strain paf1, stronger effect = lower value 1 | locus YCL011C, strain gbp2, stronger effect = lower value 1.02 | locus YCL016C, strain dcc1, stronger effect = lower value 1 | locus YCL029C, strain bik1, stronger effect = lower value 0.98 | locus YCL069W, strain vba3, stronger effect = lower value 1 | locus YCR088W, strain abp1, stronger effect = lower value 1 | locus YDL005C, strain med2, stronger effect = lower value 0.995 | locus YDL035C, strain GPR1, stronger effect = lower value 1 | locus YDL040C, strain nat1, stronger effect = lower value 1 | locus YDL074C, strain BRE1, stronger effect = lower value 1.01 | locus YDL101C, strain DUN1, stronger effect = lower value 0.997 | locus YDL134C, strain PPH21, stronger effect = lower value 1.02 | locus YDL185W, strain tfp1, stronger effect = lower value 0.987 | locus YDL192W, strain arf1, stronger effect = lower value 0.993 | locus YDR001C, strain nth1, stronger effect = lower value 1.01 | locus YDR069C, strain doa4, stronger effect = lower value 0.996 | locus YDR101C, strain arx1, stronger effect = lower value 0.994 | locus YDR137W, strain rgp1, stronger effect = lower value 1 | locus YDR150W, strain NUM1, stronger effect = lower value 0.996 | locus YDR159W, strain sac3, stronger effect = lower value 0.962 | locus YDR162C, strain NBP2, stronger effect = lower value 1.02 | locus YDR195W, strain ref2 0.962 | locus YDR297W, strain sur2, stronger effect = lower value 1.01 | locus YDR318W, strain mcm21, stronger effect = lower value 0.986 | locus YDR334W, strain swr1, stronger effect = lower value 1 | locus YDR335W, strain msn5, stronger effect = lower value 1 | locus YDR388W, stronger effect = lower value 0.986 | locus YDR392W, strain spt3, stronger effect = lower value 0.954 | locus YDR502C, strain sam2, stronger effect = lower value 0.985 | locus YEL003W, strain gim4, stronger effect = lower value 1.01 | locus YEL037C, strain rad23, stronger effect = lower value 1 | locus YEL061C, strain CIN8 (second series), stronger effect = lower value 1.01 | locus YEL061C, strain CIN8, stronger effect = lower value 0.999 | locus YER015W, strain faa2, stronger effect = lower value 0.997 | locus YER016W, strain bim1, stronger effect = lower value 1 | locus YER110C, stronger effect = lower value 0.98 | locus YER111C, strain swi4, stronger effect = lower value 0.994 | locus YER155C, strain BEM2 (second series), stronger effect = lower value 1.02 | locus YER155C, strain BEM2, stronger effect = lower value 0.986 | locus YER167W, strain BCK2, stronger effect = lower value 0.991 | locus YFR010W, strain ubp6, stronger effect = lower value 1.02 | locus YGL078C, strain dbp3, stronger effect = lower value 0.977 | locus YGL086W, strain mad1, stronger effect = lower value 0.984 | locus YGL167C, strain pmr1, stronger effect = lower value 0.996 | locus YGL173C, strain kem1, stronger effect = lower value 1.02 | locus YGL227W, strain vid30, stronger effect = lower value 0.998 | locus YGL240W, strain doc1, stronger effect = lower value 0.978 | locus YGL248W, strain PDE1, stronger effect = lower value 0.992 | locus YGL253W, strain hxk2, stronger effect = lower value 0.996 | locus YGR078C, strain PAC10, stronger effect = lower value 1.01 | locus YGR135W, strain pre9, stronger effect = lower value 0.999 | locus YGR229C, strain SMI1, stronger effect = lower value 1.01 | locus YGR252W, strain gcn5, stronger effect = lower value 0.966 | locus YHR013C, strain ard1, stronger effect = lower value 1.01 | locus YHR027C, strain rpn1, stronger effect = lower value 0.985 | locus YHR030C, strain SLT2, stronger effect = lower value 0.991 and 0.986 | locus YHR079C, strain IRE1 (second series), stronger effect = lower value 0.983 | locus YHR079C, strain IRE1, stronger effect = lower value 0.995 | locus YHR094C, strain hxt1, stronger effect = lower value 0.98 | locus YHR129C, strain ARP1, stronger effect = lower value 1 | locus YHR142W, strain chs7, stronger effect = lower value 1.01 | locus YHR200W, strain rpn10, stronger effect = lower value 0.97 | locus YIL066C, strain RNR3, stronger effect = lower value 0.982 | locus YIL073C, strain SPO22, stronger effect = lower value 0.975 | locus YIL125W, strain kgd1, stronger effect = lower value 0.977 | locus YIR030C, strain dcg1, stronger effect = lower value 0.983 | locus YJL092W, strain hpr5, stronger effect = lower value 1.01 | locus YJL095W, strain BCK1 (second series), stronger effect = lower value 0.997 | locus YJL095W, strain BCK1, stronger effect = lower value 1.01 and 1 | locus YJL115W, strain asf1, stronger effect = lower value 1.01 | locus YJL129C, strain trk1, stronger effect = lower value 1.01 | locus YJL134W, strain LCB3, stronger effect = lower value 0.992 | locus YJL154C, strain vps35, stronger effect = lower value 1 | locus YJL164C, strain tpk1, stronger effect = lower value 0.996 | locus YJL166W, strain qcr8, stronger effect = lower value 1.01 | locus YJL168C, strain set2, stronger effect = lower value 0.981 | locus YJL187C, strain SWE1 (second series), stronger effect = lower value 0.993 | locus YJL187C, strain SWE1, stronger effect = lower value 1.01 | locus YJR043C, strain POL32, stronger effect = lower value 0.995 | locus YJR066W, strain TOR1, stronger effect = lower value 0.905
